# Screening results (PubChem)
# Shown are actives, neighbours in structure and some others; about 3.3% of the full set was active somewhere.
# BRCT inh red: BRCT-phosphoprotein interaction inhibition (red fluorophore); BRCT-phosphopeptide binding, red fluorescence polarization; Potency, µM (highest dose often 76.9 µM), for inactives: top-dose activity change, negative = inhibition, most hits filed as inhibitors; hit rate 0.03% among 75,000; further: on the % scale 0 is the no-effect control and ±100 the full control effect
#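 Rhodamine-labelled pBACH1 10-mer (100 nM) bound to BRCT domain (100 nM) at pH 7.3; compounds incubated 12 min room temperature, polarization read. Free peptide defines full inhibition; unlabelled decapeptide titrated as control.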
# Hsp90 Hop PPI: changes Hsp90-Hop TPR2A binding signal, up or down. AlphaScreen TPR2A-His6 binding biotin-Hsp90 C-terminal peptide. Potency, µM (series often up to 57 µM), inactives show top-dose activity change, negative = inhibition. hit rate 0.44% among 71,000. AID 595; active means well fitted curve in either direction with a large enough effect; inconclusive means small, poorly fitted or top-dose-only effect, or another doubt; further: potency means the concentration at half of the fitted maximal effect; on the % scale 0 is the no-effect control and ±100 the full control effect
# TSHR agonist: activates the human thyroid stimulating hormone receptor; Potency, µM (series often up to 57.1 µM), for the others: top-dose activation, usual class: activators; HEK293-CNG-TSHR cells (CNG channel as cAMP sensor), membrane potential dye, cAMP; AID 926; P16473; hit rate 0.48% among 73,000; active means well fitted activation curve with a large enough effect in the main read-out, with a control signal flat, not every such curve was filed as active; inconclusive means small, poorly fitted or top-dose-only effect, or a change in a side signal; inactive means no such curve, though single readings can be large or run the other way; % of control where 0% means no effect;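 further: the control signal comes from parental cells without the receptor; potency means the concentration at half of the fitted maximal effect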
# Target sequence (P16473 whole entry, looked up): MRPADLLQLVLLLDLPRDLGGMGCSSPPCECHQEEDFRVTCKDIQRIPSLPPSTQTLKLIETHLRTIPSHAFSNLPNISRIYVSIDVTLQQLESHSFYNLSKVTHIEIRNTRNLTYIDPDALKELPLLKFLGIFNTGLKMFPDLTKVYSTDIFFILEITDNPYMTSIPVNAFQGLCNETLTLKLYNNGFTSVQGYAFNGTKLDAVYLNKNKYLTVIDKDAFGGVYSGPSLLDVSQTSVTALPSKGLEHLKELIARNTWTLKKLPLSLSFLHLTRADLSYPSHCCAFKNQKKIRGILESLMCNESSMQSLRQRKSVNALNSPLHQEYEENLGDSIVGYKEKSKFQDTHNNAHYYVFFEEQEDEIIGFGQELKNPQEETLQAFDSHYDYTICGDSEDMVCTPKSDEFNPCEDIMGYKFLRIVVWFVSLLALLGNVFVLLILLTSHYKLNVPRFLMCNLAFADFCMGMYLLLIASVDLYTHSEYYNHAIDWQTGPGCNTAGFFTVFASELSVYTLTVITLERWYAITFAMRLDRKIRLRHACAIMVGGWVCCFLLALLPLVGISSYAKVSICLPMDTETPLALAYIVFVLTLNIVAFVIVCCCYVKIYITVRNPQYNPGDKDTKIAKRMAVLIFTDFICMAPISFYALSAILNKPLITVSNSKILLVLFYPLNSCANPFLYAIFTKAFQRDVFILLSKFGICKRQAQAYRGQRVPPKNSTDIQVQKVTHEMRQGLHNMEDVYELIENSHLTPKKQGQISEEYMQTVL
#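 HEK 293 cells stably expressing TSHR and a modified CNG channel, with CNG-only parental cells as counterscreen, were preloaded 60 min at room temperature with membrane potential dye containing 100 uM RO 20-1724. Compound exposure was 30 min, and depolarization was read as fluorescence at 590 nm.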
# BRCT PPI green: inhibitors of human BRCA1 BRCT-phosphoprotein interaction (green fluorophore) | P38398 | BRCA1 BRCT-phosphopeptide binding, green fluorescence polarization | Potency, µM (doses to about 76.9 µM), inactives show at the highest dose activity change, negative = inhibition, usual class: inhibitors | hit rate 0.05% among 75,000 | AID 875;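 further: potency means the concentration at half of the fitted maximal effect; plate controls were peptide without protein for full effect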
#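 Fluorescence polarization: His-tagged BRCT (~35 kDa BRCA1 C-terminus, 250 nM) bound to 100 nM fluorescein-labeled phosphorylated 10-aa BACH1 peptide, pH 7.3 phosphate buffer with DTT and Tween 20. Compounds incubated 12 min at room temperature; inhibition read as lowered polarization.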
# YjeE inh: displaces an ADP probe from E. coli YjeE (TsaE); P0AF67; purified YjeE enzyme, qHTS inhibition assay; Potency, µM; hit rate 0.05% among 71,000; AID 605
#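 Purified YjeE (10 uM) with BODIPY Texas Red-labeled ADP probe (2 uM); compounds pin-transferred, 15 min at room temperature. Binding inhibition read as decreased fluorescence polarization; ADP titration as control.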
# HEK293 cAMP ctrl: counter-screen for TSHR agonists: cAMP increase in parental HEK293 | AID 938 | hit rate 2.5% among 73,000 | parental HEK293 CNG cAMP sensor, membrane potential fluorescence | Potency, µM (highest dose often 57.1 µM), for the others: top-dose activation, hits mostly activators; further: potency means the concentration at half of the fitted maximal effect; % of control where 0% means no effect; nearly all actives have a fitted effect of over 55% in size
#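 Counterscreen for endogenous-receptor signalling: CNG-channel HEK 293 cells report cAMP rise by membrane depolarization. After 60 min dye equilibration with 100 uM RO 20-1724, compounds incubated 30 min before bottom-read fluorescence at 590 nm.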
# HEK293 cAMP cnt: counter-screen for TSH receptor agonists: cAMP in parental HEK293 cells; shares compounds with TSHR agonist; activity change, negative = inhibition, % at 32.9 µM; parental HEK293 CNG biosensor, cAMP membrane potential fluorescence; 150 tested, under 10 active; AID 953
# * hit, by the source's call; i = inactive; ? = inconclusive; · = no result shown; [ ] = another dose, or the depositor's remark. Unless noted, the call rests on the fitted dose curve; in most records, active means well fitted curve in the direction sought with a large enough effect; inconclusive means small, poorly fitted or top-dose-only effect, or another doubt; inactive means no such curve, though single readings can be large; an effect the other way counts as inactive or inconclusive.
SMILES,BRCT inh red,Hsp90 Hop PPI,TSHR agonist,BRCT PPI green,YjeE inh,HEK293 cAMP ctrl,HEK293 cAMP cnt
COc1ccc(-c2nc3cnc(Nc4cccc(OC)c4)nc3n(C[C@H]3CCCO3)c2=O)cc1,-1%,-3%,-8%,-3%,i,4%,·
O=C(COC(=O)C1c2ccccc2Oc2ccccc21)Nc1ccc2c(c1)OCO2,-2%,-5%,25µM*,0%,i,2%,9
CC1(C)c2ccccc2N2CCC(=O)NC21/C=C/c1ccco1 (configuration not stated),-13%,-21%,3.2µM*,19%,i,17%,13
CC(c1ccco1)N(C(=O)C12CC3CC(CC(C3)C1)C2)c1ccccn1 (configuration not stated),1%,-4%,?,0%,i,?,·
CCCCCCCCCC(=O)N[C@@H](CN1CCOCC1)[C@@H](O)c1ccccc1,-2%,-11%,11%,-1%,i,24%,·
COc1cccc(C(=O)NC2=NCCS2)c1OC,-1%,-2%,-5%,0%,i,-3%,·
O=C(Nc1ccc(N2CCOCC2)cc1)C1CC1,-1%,-3%,-2%,-2%,i,3%,5[25.6 µM]
CCc1ccc(-c2nc(CN3CCC(C(=O)N4CCN(c5ccccc5)CC4)CC3)c(C)o2)cc1,0%,-6%,5%,-2%,i,16%,13[25.6 µM]
CC(C)CSc1nc2c(c(=O)[nH]c(=O)n2C)n1CCc1ccccc1,-1%,0%,?,1%,i,?,·
O=C(COC(=O)CCCc1c[nH]c2ccccc12)Nc1ccc2c(c1)OCO2,-2%,-12%,24%,-4%,i,29%,·
CCC1=C2CC[C@H]3C(=O)N(c4ccccc4)C(=O)[C@H]3[C@H]2[C@@]2(C)C(=O)N(Cc3ccccc3)C(=O)N2C1=O,0%,·,·,-3%,·,·,·
CN1C(=O)C2C=CC1C1C(=O)N(c3ccccc3)C(=O)C21 (configuration not stated),0%,-2%,-3%,-1%,i,8%,2[25.6 µM]
C=C(C)Cn1c(-c2ccccc2)nc2ccccc21,-1%,-3%[11 µM],3.2µM*,1%,i,71%[11.4 µM],?
C[C@@H](c1ccccc1)N1C(=O)[C@H]2[C@@H]3[C@H](O)C=CC(=O)[C@H]3CC[C@H]2C1=O,0%[15.4 µM],·,8%[11.4 µM],-1%[15.4 µM],·,-2%[11.4 µM],·
CC1(C)c2ccccc2N2CC(=O)NC21/C=C/c1ccco1 (configuration not stated),1%,-6%,2.5µM*,5%,i,12%,10
COCCNC(=O)C(c1ccc(C)o1)N(C(=O)c1snc(C(N)=O)c1N)c1ccc(C)cc1 (configuration not stated),-2%,0%,32µM*,6%,i,9%,12
COc1ccccc1CNc1cc(-c2cccnc2)ncn1,-2%,-8%,?,-2%,i,?,·
COc1ccc(N(C)S(=O)(=O)c2cccc(C(=O)NC3=NCCS3)c2)cc1,-5%,0%,25µM*,-1%,i,14%,6
COc1ccc(Cl)cc1N=Nc1ncc[nH]1,0%,-9%,-14%,-2%,i,-8%,·
COc1ccc(-c2cc(C(F)F)n3ncc(C(=O)N4CCSCC4)c3n2)cc1,-1%,18%,?,1%,i,?,·
O=S(=O)(O)c1ccc(N=Nc2ccccc2)cc1,0%[15.4 µM],-3%[11 µM],-1%[11.4 µM],0%[15.4 µM],i,-4%[11.4 µM],·
CC(=O)Oc1ccc(/C=C/C(=O)CC2OC(Oc3cc(OC(C)=O)c4c(c3)O[C@@H](c3ccc(OC(C)=O)cc3)CC4=O)C(OC(C)=O)C(OC(C)=O)C2OC(C)=O)cc1 (some centres not stated),0%,·,·,-2%,·,·,·
COc1ccc(N(CC(=O)Nc2cc(C(=O)O)ccc2C)S(=O)(=O)c2c(C)noc2C)cc1,-1%,3%,-7%,1%,i,9%,·
Cc1nn(-c2ccccc2)c(N2CCCC2)c1/C=N/n1cnc2scc(-c3ccccc3)c2c1=O,1%,-3%,3.2µM*,-3%,i,25%,17
CC(=O)c1cc2c(cc1O)OC(C)(C)C=C2,1%,·,·,2%[3.08 µM],·,·,·
SMILES,BRCT inh red,Hsp90 Hop PPI,TSHR agonist,BRCT PPI green,YjeE inh,HEK293 cAMP ctrl,HEK293 cAMP cnt
COC(=O)[C@@]1(Cc2ccc(F)cc2)[C@H]2c3cc(C(=O)N4CCCC4)n(CCF)c3C[C@H]2CN1C(=O)c1ccccc1,0%,-7%,?,4%,i,?,·
O=c1c2ccccc2ncn1-c1ccc2c(c1)OCCO2,0%,·,6%,-4%,·,7%,6[25.6 µM]
CC(C)(C)OC(=O)[C@H]([C@@H]1N[C@@H](C(=O)O)C(C)(C)S1)N1C(=O)c2ccccc2C1=O,-2%[15.4 µM],-3%[11 µM],4%[11.4 µM],-1%[15.4 µM],i,-2%[11.4 µM],·
COc1cccc(CN2C(=O)CN(C3CCCCC3)C(=O)C2c2ccc(F)cc2)c1 (configuration not stated),-1%,3%,13µM*,2%,i,15%,-5
Cc1ccc(C)c(Cn2c(C(C)O)nc3ccccc32)c1 (configuration not stated),0%,-6%,4µM*,-1%,i,18%,-3
CCCS(=O)(=O)NCCc1csc(-c2cccnc2)n1,-2%,-6%,36%,1%,i,4%,·
COc1ccc(/C=N/NC(=O)c2cc(-c3ccc(Cl)cc3)n[nH]2)cc1OC,0%,·,15%,-2%,·,25%,·
NC(=O)c1nsc(C(=O)N(CC(=O)NCc2ccc3c(c2)OCO3)C2CCCC2)c1N,0%,1%,13µM*,-2%,i,13%,7
O=C(O)[C@H]([C@H]1NCCS1)N1Cc2ccccc2C1,0%[15.4 µM],2%[11 µM],3%[11.4 µM],-1%[15.4 µM],i,2%[11.4 µM],·
CN(Cc1ccco1)c1cc(-c2cccnc2)ncn1,-3%,-3%,10%,1%,i,-8%,·
c1ccc(-c2ccc(-c3nc(-c4ccccn4)no3)cc2)cc1,1%,9%,·,-1%,i,6%,·
Cc1cc(C)n(S(=O)(=O)c2cc(C(=O)O)c(Cl)cc2Cl)n1,1%,-1%,16µM*,0%,i,15%,5
COc1ccc(Br)cc1CNC(=O)C1CCN(S(=O)(=O)N2CCCCC2)CC1,0%,1%,0%,1%,i,-1%,-84[25.6 µM]
